# Results published in PubChem BioAssay (NCATS).
# Inconclusive results are not listed. A call without a number means that no potency is given here. Activity calls are given as the source filed them. Calls come from the whole dose curve; as a rule, active = well fitted curve in the direction sought with a large enough effect; inconclusive = small, poorly fitted or top-dose-only effect, or another doubt; inactive = no such curve, though single readings can be large; an effect the other way counts as inactive or inconclusive. Bridge positions count the residues as written; N and C are the ends. Square brackets hold non-standard residues; d marks the D form. Peptide text beside a SMILES is read from it. * marks the point of attachment. ξ: configuration not given here. ξDab(CH2SO3H) = NC(CCNCS(=O)(=O)O)C(=O)O; Heptanoyl(6-Me) = CC(C)CCCCC(=O)*; Dab = NCC[CH](N)C(=O)O
# How the values were obtained:
# [1] = target: Cytochrome P450 3A4 (Homo sapiens) (UniProt P08684); experiment: qHTS Assay for Inhibitors and Substrates of Cytochrome P450 3A4 (AID 884); conditions: recombinant CYP3A4, Luciferin-PPXE luminescence; series mostly up to 57.1 µM; note: nearly all actives have a fitted effect of over 50% in size
# Sequence of Cytochrome P450 3A4 (Homo sapiens) (P08684 whole entry, looked up): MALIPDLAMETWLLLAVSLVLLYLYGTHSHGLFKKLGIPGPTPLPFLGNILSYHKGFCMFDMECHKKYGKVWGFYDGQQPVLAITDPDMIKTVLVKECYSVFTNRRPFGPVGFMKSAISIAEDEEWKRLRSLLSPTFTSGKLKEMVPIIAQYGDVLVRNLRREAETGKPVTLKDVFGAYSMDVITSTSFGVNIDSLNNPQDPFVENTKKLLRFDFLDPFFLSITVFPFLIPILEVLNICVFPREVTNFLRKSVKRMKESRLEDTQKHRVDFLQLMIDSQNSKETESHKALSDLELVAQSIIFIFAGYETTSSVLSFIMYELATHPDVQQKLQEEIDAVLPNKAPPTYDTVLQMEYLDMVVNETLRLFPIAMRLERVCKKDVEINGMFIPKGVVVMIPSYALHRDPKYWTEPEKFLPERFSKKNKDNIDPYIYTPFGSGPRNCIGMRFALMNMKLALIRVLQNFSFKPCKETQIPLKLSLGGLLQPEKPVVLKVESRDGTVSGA
# Outline: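 20 nM human CYP3A4 with 25 uM Luciferin-PPXE (at KM) in 200 mM KPO4, preincubated 10 min with compound; NADPH regeneration started a 60 min RT reaction. Luciferin detected by luminescence, normalized to 57 uM ketoconazole as full inhibition.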
# [2] = target: Ubiquitin carboxyl-terminal hydrolase 1 (Homo sapiens) (UniProt O94782); experiment: Inhibitors of USP1/UAF1: Pilot qHTS (AID 504865); conditions: purified USP1/UAF1, Ub-rhodamine cleavage fluorescence; series mostly up to 114 µM; note: nearly all actives have a fitted effect of over 35% in size; note: potency is the fitted concentration of half-maximal effect
# Sequence of Ubiquitin carboxyl-terminal hydrolase 1 (Homo sapiens) (O94782 whole entry, looked up): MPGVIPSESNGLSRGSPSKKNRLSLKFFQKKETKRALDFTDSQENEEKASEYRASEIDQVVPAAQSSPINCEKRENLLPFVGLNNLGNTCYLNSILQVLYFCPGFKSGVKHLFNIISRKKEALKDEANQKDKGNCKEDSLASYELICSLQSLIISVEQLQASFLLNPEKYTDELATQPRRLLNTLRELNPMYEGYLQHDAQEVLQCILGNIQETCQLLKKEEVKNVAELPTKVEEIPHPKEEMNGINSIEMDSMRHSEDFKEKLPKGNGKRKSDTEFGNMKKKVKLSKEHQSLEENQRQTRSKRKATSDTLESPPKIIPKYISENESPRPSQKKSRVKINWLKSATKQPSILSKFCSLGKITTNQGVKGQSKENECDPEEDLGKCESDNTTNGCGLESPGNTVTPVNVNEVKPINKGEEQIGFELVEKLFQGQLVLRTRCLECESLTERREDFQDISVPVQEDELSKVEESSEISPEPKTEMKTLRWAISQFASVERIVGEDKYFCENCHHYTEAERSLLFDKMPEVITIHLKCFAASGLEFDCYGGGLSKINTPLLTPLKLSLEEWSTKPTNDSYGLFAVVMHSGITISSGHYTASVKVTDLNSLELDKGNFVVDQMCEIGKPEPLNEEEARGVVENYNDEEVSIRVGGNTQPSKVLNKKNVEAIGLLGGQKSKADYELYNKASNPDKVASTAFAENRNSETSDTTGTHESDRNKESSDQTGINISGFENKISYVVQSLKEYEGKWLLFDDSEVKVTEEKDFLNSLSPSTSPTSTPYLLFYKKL
# Outline: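 Kinetic fluorescence assay: 1nM USP1/UAF1, 15 min compound preincubation, then 150nM Ub-Rho; 480/540 nm.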
# [3] = target: DNA dC->dU-editing enzyme APOBEC-3G (Homo sapiens) (UniProt Q9HC16); experiment: qHTS for inhibitors of Vif-A3G interactions: Validation (AID 588379); conditions: Vif-A3G protein interaction assay; series mostly up to 46.1 µM
# Sequence of DNA dC->dU-editing enzyme APOBEC-3G (Homo sapiens) (Q9HC16 whole entry, looked up): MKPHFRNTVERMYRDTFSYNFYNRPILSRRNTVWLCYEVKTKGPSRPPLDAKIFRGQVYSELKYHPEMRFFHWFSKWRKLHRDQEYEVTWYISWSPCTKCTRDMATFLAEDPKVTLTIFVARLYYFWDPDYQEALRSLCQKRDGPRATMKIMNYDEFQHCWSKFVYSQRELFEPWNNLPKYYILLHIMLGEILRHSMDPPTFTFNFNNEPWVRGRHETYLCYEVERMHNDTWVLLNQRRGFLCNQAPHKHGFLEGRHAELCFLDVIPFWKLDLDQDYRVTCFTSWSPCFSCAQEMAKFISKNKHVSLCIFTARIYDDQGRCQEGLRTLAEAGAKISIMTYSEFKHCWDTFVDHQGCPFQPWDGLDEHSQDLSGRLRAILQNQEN
# Outline: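 HeLa cells stably expressing Vif and A3G-eYFP, 700 cells/well, incubated overnight at 37 deg C, then exposed to compound overnight at 37 deg C. Inhibition of Vif-mediated degradation read as increased yellow fluorescence (Ex 488/Em 500-530) by laser-scanning cytometry.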
# [4] = target: Luciferin 4-monooxygenase (Photinus pyralis) (UniProt P08659); experiment: Biochemical firefly luciferase enzyme assay for NPC (AID 624030);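 note: purified P. pyralis luciferase at 10 nM with luciferin and ATP substrate; nearly all actives have a fitted effect of over 70% in size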; conditions: purified P. pyralis luciferase, luminescence, 5 min; series mostly up to 58.6 µM
# Sequence of Luciferin 4-monooxygenase (Photinus pyralis) (P08659 whole entry, looked up): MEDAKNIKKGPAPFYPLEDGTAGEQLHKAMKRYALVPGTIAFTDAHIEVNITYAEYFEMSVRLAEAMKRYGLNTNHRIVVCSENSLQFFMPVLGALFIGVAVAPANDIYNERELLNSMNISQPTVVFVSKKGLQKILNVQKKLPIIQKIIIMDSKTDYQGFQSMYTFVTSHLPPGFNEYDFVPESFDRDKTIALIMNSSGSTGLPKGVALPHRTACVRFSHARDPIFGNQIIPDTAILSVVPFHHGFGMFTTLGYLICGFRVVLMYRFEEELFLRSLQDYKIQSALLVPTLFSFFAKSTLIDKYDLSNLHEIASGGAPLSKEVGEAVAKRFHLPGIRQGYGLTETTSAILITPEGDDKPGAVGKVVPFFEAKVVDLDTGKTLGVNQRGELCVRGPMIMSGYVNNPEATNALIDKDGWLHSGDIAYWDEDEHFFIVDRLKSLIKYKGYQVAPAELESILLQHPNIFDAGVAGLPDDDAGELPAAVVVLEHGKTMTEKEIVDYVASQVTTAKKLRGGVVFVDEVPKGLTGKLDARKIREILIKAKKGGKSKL
# Outline: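 Counter-screen for direct inhibition of the luciferase enzyme by approved-drug library compounds, run at 10 nM enzyme in 50 mM Tris acetate (final). Luminescence was read within 5 min of enzyme-buffer addition and normalized to PTC124 versus DMSO (0%).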
# [5] = qHTS profiling for inhibitors of Plasmodium falciparum proliferation (AID 504749); note: nearly all actives have a fitted effect of over 60% in size; conditions: P. falciparum in erythrocytes, SYBR Green DNA, 72 h, at 28.7 µM (top of the series)
# Outline: (§1)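 Parasite proliferation within erythrocytes, 72 h exposure. Endpoint: SYBR Green I fluorescence after overnight lysis at room temperature. Controls: 0.29 uM artemisinin, DMSO.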
# [6] = system: ATS189; experiment: as above; conditions: P. falciparum in erythrocytes, SYBR Green DNA, 72 h; series mostly up to 28.7 µM
# Outline: as §1
# [7] = system: CP185; experiment: as above; conditions: P. falciparum in erythrocytes, SYBR Green DNA, 72 h; series mostly up to 28.7 µM
# Outline: as §1
# [8] = system: CP201; experiment: as above; conditions: P. falciparum in erythrocytes, SYBR Green DNA, 72 h; series mostly up to 28.7 µM
# Outline: as §1
# [9] = system: CP238; experiment: as above; conditions: P. falciparum in erythrocytes, SYBR Green DNA, 72 h; series mostly up to 28.7 µM
# Outline: as §1
# [10] = system: CP252; experiment: as above; conditions: P. falciparum in erythrocytes, SYBR Green DNA, 72 h; series mostly up to 28.7 µM
# Outline: as §1
# [11] = system: CP265; experiment: as above; conditions: P. falciparum in erythrocytes, SYBR Green DNA, 72 h; series mostly up to 28.7 µM
# Outline: as §1
# [12] = system: CP286; experiment: as above; conditions: P. falciparum in erythrocytes, SYBR Green DNA, 72 h; series mostly up to 28.7 µM
# Outline: as §1
# [13] = system: CP305; experiment: as above; conditions: P. falciparum in erythrocytes, SYBR Green DNA, 72 h; series mostly up to 28.7 µM
# Outline: as §1
# [14] = system: CP325; experiment: as above; conditions: P. falciparum in erythrocytes, SYBR Green DNA, 72 h; series mostly up to 28.7 µM
# Outline: as §1
# [15] = system: FAB9; experiment: as above; conditions: P. falciparum in erythrocytes, SYBR Green DNA, 72 h; series mostly up to 28.7 µM
# Outline: as §1
# [16] = system: PC49; experiment: as above; conditions: P. falciparum in erythrocytes, SYBR Green DNA, 72 h; series mostly up to 28.7 µM
# Outline: as §1
# [17] = Confirmation and Secondary Assay for Modulators of Hemoglobin Beta Chain Splicing at IVS2 654 locus (AID 910); conditions: HeLa EGFP-654 splicing reporter, GFP fluorescence, 48 h; series mostly up to 46.1 µM;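 note: per-well total GFP intensity by laser scanning cytometry after 2-day treatment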
# Outline: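 HeLa cells stably carrying EGFP interrupted by mutant beta-globin IVS2-654 intron (CMV-driven) were treated with compound for 2 days at 37C; corrected splicing was scored as total peak GFP intensity per well (488 nm excitation, 500-520 nm emission).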
# [18] = Confirmation and Secondary Assay for Modulators of Hemoglobin Beta Chain Splicing at IVS2 705 locus (AID 930); conditions: HeLa EGFP-705 splicing reporter, GFP fluorescence, 48 h; series mostly up to 46.1 µM;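 note: HeLa cells stably expressing the EGFP-705 splicing reporter; GFP fluorescence per well restored by corrected splicing of the IVS2-705 intron in EGFP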
# Outline: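 Assay measures total GFP intensity per well in HeLa EGFP-705 cells after 2 days with compound; mis-splicing normally truncates EGFP, so fluorescence indicates corrected splicing.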
SMILES,Potency [1],Potency [2],Potency [3],Potency [4],"activity, negative = inhibition ([5]; parasite line A)","activity, negative = inhibition ([5]; parasite line B)",Potency [6],Potency [7],Potency [8],Potency [9],Potency [10],Potency [11],Potency [12],Potency [13],Potency [14],Potency [15],Potency [16],outcome [17],outcome [18]
CC[C@H](/C=C/[C@@H](C)[C@H]1CC[C@H]2C3CC=C4C[C@@H](O)CC[C@]4(C)C3CC[C@]12C)C(C)C (stereo partly specified),inactive,inactive,inactive,–,–,–,–,–,–,–,–,–,–,–,–,–,–,–,–
CCC(Oc1ccccc1)C(=O)NC1C(=O)N2C1SC(C)(C)C2C(=O)O (stereo unspecified),–,inactive,–,inactive,-3.05% (inactive),10.5% (inactive),inactive,inactive,inactive,inactive,inactive,inactive,inactive,inactive,inactive,inactive,inactive,–,–
CCC(C)C1NC(=O)C(CCNCS(=O)(=O)O)NC(=O)C(NC(=O)C(CCNCS(=O)(=O)O)NC(=O)C(NC(=O)C(CCNCS(=O)(=O)O)NC(=O)CCCCC(C)C)C(C)O)CCNC(=O)C(C(C)O)NC(=O)C(CCNCS(=O)(=O)O)NC(=O)C(CCNCS(=O)(=O)O)NC(=O)C(C(C)CC)NC1=O (stereo unspecified) ({Heptanoyl(6-Me)}-[ξDab(CH2SO3H)]T[ξDab(CH2SO3H)][Dab][ξDab(CH2SO3H)]II[ξDab(CH2SO3H)][ξDab(CH2SO3H)]T; lactam 4-C; configuration not given here),inactive,44.7 µM (active),–,inactive,-19.4% (inactive),8.48% (inactive),inactive,inactive,inactive,inactive,inactive,inactive,inactive,inactive,inactive,inactive,inactive,inactive,inactive
CC(C)C(NC(=O)C(CC(=O)O)NC(=O)C(CCCCN)NC(=O)C(N)CCCN=C(N)N)C(=O)NC(Cc1ccc(O)cc1)C(=O)O (stereo unspecified) (H-RKDVY-OH; configuration not given here),–,inactive,–,inactive,0.811% (inactive),3.22% (inactive),inactive,inactive,inactive,inactive,inactive,inactive,inactive,inactive,inactive,inactive,inactive,–,–
